Measurements from article PMC4336329 (PLoS ONE, 2015).
Screen size: about 310,000 compounds; about 14,000 (4.5%) showed an effect of 50% or more. The effect is printed as a negative number. The full list was thinned out, with strong results kept by preference.

Each molecule was assayed against human ether-à-go-go-related gene (hERG) potassium channel (human, UniProt Q12809) (assay: primary screen, population patch clamp on CHO cells stably expressing hERG; higher = less effect of the substance).
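Further: peak tail current of the secondary pulse compared with the same well before compound.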

human ether-à-go-go-related gene (hERG) potassium channel, sequence (Q12809 whole entry, looked up): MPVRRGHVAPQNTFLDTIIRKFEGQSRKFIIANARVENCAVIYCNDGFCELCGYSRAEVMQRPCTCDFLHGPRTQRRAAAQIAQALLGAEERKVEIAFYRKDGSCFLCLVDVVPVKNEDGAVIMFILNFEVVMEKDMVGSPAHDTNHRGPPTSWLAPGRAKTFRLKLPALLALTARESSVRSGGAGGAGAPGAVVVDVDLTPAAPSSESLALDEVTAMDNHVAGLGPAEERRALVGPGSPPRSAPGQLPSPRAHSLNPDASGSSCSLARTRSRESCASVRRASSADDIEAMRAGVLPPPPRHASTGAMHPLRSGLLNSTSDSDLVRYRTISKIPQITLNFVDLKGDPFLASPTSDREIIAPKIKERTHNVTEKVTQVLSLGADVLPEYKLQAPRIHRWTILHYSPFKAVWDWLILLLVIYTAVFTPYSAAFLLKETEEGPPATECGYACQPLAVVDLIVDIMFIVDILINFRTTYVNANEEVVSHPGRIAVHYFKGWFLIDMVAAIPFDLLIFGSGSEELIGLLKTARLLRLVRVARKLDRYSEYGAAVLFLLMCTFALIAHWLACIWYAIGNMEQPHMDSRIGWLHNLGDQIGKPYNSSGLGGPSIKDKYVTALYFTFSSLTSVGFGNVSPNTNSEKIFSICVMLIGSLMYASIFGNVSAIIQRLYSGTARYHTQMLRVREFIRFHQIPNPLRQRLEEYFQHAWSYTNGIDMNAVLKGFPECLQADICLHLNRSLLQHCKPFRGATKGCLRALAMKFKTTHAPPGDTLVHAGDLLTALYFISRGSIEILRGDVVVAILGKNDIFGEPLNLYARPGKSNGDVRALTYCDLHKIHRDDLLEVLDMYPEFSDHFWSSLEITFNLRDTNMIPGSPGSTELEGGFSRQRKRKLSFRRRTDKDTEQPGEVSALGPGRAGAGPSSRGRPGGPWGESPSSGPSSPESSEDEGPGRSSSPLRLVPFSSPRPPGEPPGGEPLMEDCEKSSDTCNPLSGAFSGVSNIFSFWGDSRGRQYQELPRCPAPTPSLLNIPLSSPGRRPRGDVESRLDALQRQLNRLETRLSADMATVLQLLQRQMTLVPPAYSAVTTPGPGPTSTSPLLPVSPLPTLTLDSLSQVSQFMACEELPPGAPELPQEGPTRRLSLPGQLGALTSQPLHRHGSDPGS

Row | SMILES | hERG current change (%, negative = inhibition) at 10uM
1 | COc1cccc(CC2(CO)CCCN(Cc3ccccc3-c3ccco3)C2)c1 (stereo not drawn) | -75.8%
2 | O=C(c1cn(-c2ccccc2)nc1-c1ccccc1)N1CCOCC1 | -4.6%
3 | CCOc1ccccc1CN1CCN(CCCc2ccccc2)CC1CCO (stereo not drawn) | -64.9%
4 | CN1CCN(C(=O)CCc2nc3ccccc3c(=O)[nH]2)CC1 | 21.9%
5 | O=C(COc1ccc(-n2cnnn2)cc1)Nc1ccc(F)c(F)c1F | 5.48%
6 | CCCN(CCC)CCCNC(=O)Cn1cnc2sc(C)c(S(=O)(=O)N3CCCCC3)c2c1=O | 9.2%
7 | CC(C)(C)c1cc(CN2CCN(CCO)CC2)cc(C(C)(C)C)c1O | -19%
8 | CC(=O)N1Cc2cc(N)ccc2Oc2ccccc21 | 9.9%
9 | CCSc1nnc2c(n1)OC1(CCCC1)Nc1ccccc1-2 | 2.61%
10 | COc1ccc(Cl)cc1NC(=O)CCCN1C(=O)CCC1=O | 14.4%
11 | Cc1ccc(C)c(NC(=O)c2cc(S(=O)(=O)N3CCCCC3)ccc2N2CCOCC2)c1 | -62.7%
12 | NC(=O)C1CCCN(C(=O)c2ccc3nc(Cc4cccc(Cl)c4)oc3c2)C1 (stereo not drawn) | -11.5%
13 | Cc1ccc(Cn2c(C)nc3c(c2=O)c2nc4ccccc4nc2n3Cc2ccco2)cc1 | 5.72%
14 | Cc1cc(C)c2nc(C)cc(Nc3ccc(C(=O)N(C)C)cc3)c2c1 | -28.1%
15 | CCN1CCN(c2ccc(S(=O)(=O)N3CCCCC3)cc2NC(=O)Cc2c(F)cccc2Cl)CC1 | -8.09%
16 | Cc1ccc(SCC2=NNC(=O)C2)cc1 | -3.78%
17 | Cc1cccn2c(=O)c3cc(C(=O)NC4CCS(=O)(=O)C4)n(Cc4ccccc4)c3nc12 (stereo not drawn) | -4.36%
18 | CCC(C)[C@H](NC(=O)NC1CCCc2ccccc21)C(=O)O (stereo partly drawn) | 20.6%
19 | Clc1ccccc1Cn1nnc(-c2ccccc2)n1 | 4.02%
20 | CC(=O)c1c(C)[n+]([O-])c2ccc3c(non3O)c12 | 13.6%
21 | CCN(CC)c1ccc(/C=N/NS(=O)(=O)c2ccc(CNC(C)=O)cc2)cc1 | 13.2%
22 | Cc1ccc(C(=O)N2CCN(c3ncccn3)CC2)cc1 | 12.6%
23 | COc1cc2[nH]c(=O)c(C(=O)NCCCN3CCOCC3)c(O)c2cc1OC.Cl | 9.48%
24 | COc1ccc(Nc2ccc(Nc3ccc(OC)cc3)nn2)cc1 | 18.6%
25 | CC(=O)Oc1ccc(-c2ccc(C(=O)OCC(=O)N(C)CC(=O)Nc3ccccc3Cl)cc2)cc1 | -68.9%
26 | COc1cccc(C2CC(c3ccccc3)Nc3nc(N)nn32)c1 (stereo not drawn) | -7.93%

Row | SMILES | hERG current change (%, negative = inhibition) at 10uM
27 | CC(=O)c1ccc(NC(=O)c2ccc(COc3ccccc3[N+](=O)[O-])o2)cc1 | -8.46%
28 | Cc1ccc(N2CC(C)Cn3c2nc2c3c(=O)[nH]c(=O)n2C)cc1C (stereo not drawn) | -10.9%
29 | O=C(NCc1ccccc1F)C1CCCN(S(=O)(=O)c2ccc(-n3cnnn3)cc2)C1 (stereo not drawn) | -1.94%
30 | O=[N+]([O-])c1ccc(SCCc2ccncc2)cc1 | -63.7%
31 | CCc1ccc(CNCc2cccs2)cc1.Cl | -22.9%
32 | O=C(CSc1ccccc1)N1CCN(c2ccccn2)CC1 | -24.6%
33 | O=C(CC1N=C2c3ccccc3N=C(SCc3ccc(Cl)cc3)N2C1=O)NCc1ccco1 (stereo not drawn) | -75.3%
34 | O=C(Nc1ccc(Oc2cccnc2)cc1)C1CCN(Cc2ccc(F)cc2)CC1 | -55.2%
35 | O=C(O)c1ccccc1-n1c2ccccc2c2ccccc21 | 19%
36 | CCSC(C)CC1C/C(=N/O)c2c(C)noc2C1 (stereo not drawn) | -63.4%
37 | COc1ccc(Oc2cccc(Cl)c2CNC(=O)c2ccccc2C(=O)O)cc1 | 4.98%
38 | O=C([O-])c1cc(-c2ccccc2)cc(-c2ccccc2)[n+]1Cc1ccccc1 | -10.1%
39 | CN(CC(=O)Nc1ccc(S(=O)(=O)N2CCCC2)cc1)Cc1ccc(Cl)c(Cl)c1 | 0.187%
40 | Cn1c(=O)cc(OCCCC(=O)NCc2ccc(F)cc2Cl)c2ccccc21 | -15.1%
41 | Cc1ccc(C)c(OCC(O)CNC2CCCC2)c1.Cl (stereo not drawn) | 8.8%
42 | CCOC(=O)C1=CC[C@H]2c3c(c4ccccc4n3C)C[C@H]1N2C | 3.88%
43 | Cc1ccccc1-n1cnc2cc(NCc3cccs3)ccc21 | -31%
44 | CCN(CC)CCCNC(=O)c1[nH]c2ccccc2c1Sc1ccc(Cl)cc1 | -89.5%
45 | c1cc2c(cc1Oc1nc(N3CCOCC3)nc(N3CCOCC3)n1)OCO2 | 3.77%
46 | Cc1ccn2c(NC3CCCC3)c(-c3ccncc3)nc2c1 | -10.2%
47 | O=C(Nc1ccc(Cl)c(S(=O)(=O)N2CCOCC2)c1)c1ccc2c(c1)OCCO2 | 12.6%
48 | CC(NC(=O)c1cc(S(=O)(=O)N(C)C)ccc1Cl)c1ccc(-n2ccnc2)cc1 (stereo not drawn) | -76.8%
49 | CC(=O)c1cccc(CN2CCC(CO)(Cc3ccccc3)CC2)c1 | -22.9%
50 | COC(=O)C1=C(c2ccc(C(C)=O)cc2)C[C@@H]2CC[C@H]1N2C(=O)N1CCC(O)(c2ccc(Cl)cc2)CC1 | -73.6%
51 | COc1cc(OC)cc(-c2nc3ccccc3c(=O)n2OC(=O)c2ccccc2C)c1 | 10.6%
